Data taken from PubChem BioAssay (NCI).
About 79,000 compounds went through this panel and 15% of them were active in at least one assay; those are over-represented in the sample as a whole. Calls of active or inactive are those of the source. Rule as the data show it: active = growth inhibition above about 70%; inactive = the rest.

What was measured:
[1] = NCI Yeast Anticancer Drug Screen. Data for the rad52 strain (AID 147);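 also: 0% = growth of vehicle-treated control cultures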; details: S. cerevisiae rad52 mutant growth inhibition, hits give high values
Procedure, shortened: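 Screen used a yeast mutant impaired in DNA repair. After compound exposure, growth was measured. Values reflect inhibition compared with vehicle-treated cells.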

[2] = NCI Yeast Anticancer Drug Screen. Data for the wt1 strain (AID 149);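 also: 0% = growth of vehicle-treated wt1 cultures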; details: S. cerevisiae wt1 strain (SPY 50644) growth inhibition, hits give high values
Procedure, shortened: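 Readout: yeast growth inhibition, normalised to vehicle controls, in the wt1 strain exposed to test compounds.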

[3] = NCI Yeast Anticancer Drug Screen. Data for the rad50EPP+ strain (AID 151);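 also: 0% = growth of vehicle-treated control cultures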; details: S. cerevisiae rad50 mutant strain, hits give high values
Procedure, shortened: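 Exposing the rad50EPP+ strain to each compound, growth was compared with vehicle-only cultures to give inhibition.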

[4] = NCI Yeast Anticancer Drug Screen. Data for the mgt1 strain (AID 153); details: S. cerevisiae mgt1 mutant growth inhibition, hits give high values
Procedure, shortened: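 Genetically defined yeast (mgt1) treated with compound; inhibition of growth expressed against vehicle-treated controls.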

[5] = NCI Yeast Anticancer Drug Screen. Data for the rad50 strain (AID 155);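 also: 0% = growth of vehicle-only cultures of the same strain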; details: S. cerevisiae rad50 strain growth inhibition, hits give high values
Procedure, shortened: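 Compounds were tested on a yeast strain with an engineered DNA damage repair alteration; the reported value is growth inhibition normalised to vehicle treatment.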

[6] = NCI Yeast Anticancer Drug Screen. Data for the mec2-1 strain (AID 157); details: S. cerevisiae mec2-1 strain, hits give high values
Procedure, shortened: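 Readout is yeast growth inhibition, normalised to vehicle-treated controls, in the mec2-1 strain exposed to compound.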

[7] = NCI Yeast Anticancer Drug Screen. Data for the rad14 strain (AID 159);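 also: 0% = growth of vehicle-treated control cultures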; details: S. cerevisiae rad14 strain growth inhibition, hits give high values
Procedure, shortened: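 Compound-treated yeast with a defined DNA-repair lesion; growth inhibition normalised to vehicle-treated cultures.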

[8] = NCI Yeast Anticancer Drug Screen. Data for the sgs1 mgt1 strain (AID 161);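 also: 0% = growth of cultures given vehicle only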; details: S. cerevisiae sgs1 mgt1 strain, hits give high values
Procedure, shortened: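 Yeast cells carrying a defined DNA-repair defect were exposed to test compounds. Growth inhibition was measured relative to vehicle-treated controls.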

[9] = NCI Yeast Anticancer Drug Screen. Data for the CLN2oe strain (AID 163);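 also: 0% = growth of vehicle-only control cultures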; details: S. cerevisiae CLN2oe strain, hits give high values
Procedure, shortened: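 Values reflect how much compound exposure reduced yeast growth, referenced to vehicle-exposed cells. Assay organism is a strain with a defined genetic change affecting cell-cycle control.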

[10] = NCI Yeast Anticancer Drug Screen. Data for the cln2 rad14 strain (AID 165);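 also: 0% = growth equal to vehicle treated cultures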; details: S. cerevisiae cln2 rad14 strain, hits give high values
Procedure, shortened: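 Relative to vehicle controls, growth inhibition of compound-treated cln2 rad14 yeast was recorded.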

[11] = NCI Yeast Anticancer Drug Screen. Data for the bub3 strain (AID 167); details: S. cerevisiae bub3 mutant strain, hits give high values
Procedure, shortened: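 Growth of a checkpoint-deficient yeast mutant is measured after compound exposure. Values represent inhibition relative to vehicle.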

[12] = NCI Yeast Anticancer Drug Screen. Data for the wt2 strain (AID 169);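 also: 0% = growth of vehicle-treated yeast cultures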; details: S. cerevisiae wt2 strain growth inhibition, hits give high values
Procedure, shortened: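 Values express reduction in yeast growth under compound treatment, referenced to vehicle-treated cells.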

[13] = NCI Yeast Anticancer Drug Screen. Data for the mlh1 strain (AID 171);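 also: 0% = growth of vehicle-treated control cultures of the same strain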; details: S. cerevisiae mlh1 strain growth inhibition, hits give high values
Procedure, shortened: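 Steps: expose the defined-mutant yeast strain to compound; expose a parallel culture to vehicle; measure growth; express compound effect as inhibition relative to the vehicle culture.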

[14] = NCI Yeast Anticancer Drug Screen. Data for the sgs1 strain (AID 173);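 also: 0% = growth of vehicle-only control cultures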; details: S. cerevisiae sgs1 mutant, hits give high values
Procedure, shortened: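 Treat defined-mutant yeast with compound; measure growth; calculate inhibition relative to vehicle-treated cells.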

[15] = NCI Yeast Anticancer Drug Screen. Data for the mlh1 rad18 strain (AID 175); details: S. cerevisiae mlh1 rad18 strain growth inhibition, hits give high values
Procedure, shortened: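 Test agents were incubated with a yeast strain of defined genotype (DNA damage repair defect). Inhibition of growth was derived by comparison with vehicle-exposed cultures.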

[16] = NCI Yeast Anticancer Drug Screen. Data for the rad18 strain (AID 177); details: S. cerevisiae rad18 mutant growth inhibition, hits give high values
Procedure, shortened: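 A genetically defined yeast mutant impaired in DNA damage repair was treated with test compounds, then its growth was measured against cultures receiving vehicle alone.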

[17] = at 5.0 µM (retest, dose inferred, filed as 0.5)
[18] = at 50.0 µM (retest, dose inferred, filed as 5.0)

Measured: growth inhibition

O=C1C=CC(=C(c2ccccc2)c2ccccc2)c2ccccc21
inactive: [1]; at 1.2 µM 6% | [1]; at 3.7 µM 3% | [1]; at 11.0 µM -4% | [1]; at 33.0 µM 4% | [1]; at 100.0 µM 0% | [2]; at 1.2 µM 0% | [2]; at 3.7 µM 1% | [2]; at 11.0 µM 1% | [2]; at 33.0 µM 2% | [2]; at 100.0 µM 4% | [3]; at 1.2 µM 9% | [3]; at 3.7 µM 7% | [3]; at 11.0 µM 2% | [3]; at 33.0 µM 15% | [3]; at 100.0 µM 8% | [4]; at 1.2 µM 0% | [4]; at 3.7 µM 0% | [4]; at 11.0 µM -1% | [4]; at 33.0 µM -1% | [4]; at 100.0 µM 2% | [5]; at 1.2 µM 7% | [5]; at 3.7 µM 7% | [5]; [17] 25% | [5]; at 11.0 µM -1% | [5]; at 33.0 µM 8% | [5]; at 50.0 µM -6.5% | [5]; at 100.0 µM 10% | [6]; at 1.2 µM 0% | [6]; at 3.7 µM -1% | [6]; [17] -1% | [6]; at 11.0 µM 1% | [6]; at 33.0 µM -1% | [6]; at 50.0 µM 15.1% | [6]; at 100.0 µM 2% | [7]; at 1.2 µM 5% | [7]; at 3.7 µM 2% | [7]; at 11.0 µM -2% | [7]; at 33.0 µM 1% | [7]; at 100.0 µM -2% | [8]; [17] 43% | [8]; at 50.0 µM 6.15% | [9]; at 1.2 µM -1% | [9]; at 3.7 µM -3% | [9]; at 11.0 µM -9% | [9]; at 33.0 µM -8% | [9]; at 100.0 µM -9% | [10]; [17] 25% | [10]; at 50.0 µM -44.3% | [11]; at 1.2 µM 0% | [11]; at 3.7 µM 1% | [11]; [17] 53% | [11]; at 11.0 µM 3% | [11]; at 33.0 µM 9% | [11]; at 50.0 µM 25.1% | [11]; at 100.0 µM 21% | [12]; at 1.2 µM -6% | [12]; at 3.7 µM -4% | [12]; at 11.0 µM 0% | [12]; at 33.0 µM -4% | [12]; at 100.0 µM -3% | [13]; at 1.2 µM 2% | [13]; at 3.7 µM 0% | [13]; at 11.0 µM -3% | [13]; at 33.0 µM 1% | [13]; at 100.0 µM 0% | [14]; at 1.2 µM -11% | [14]; at 3.7 µM -25% | [14]; at 11.0 µM -10% | [14]; at 33.0 µM 10% | [14]; at 100.0 µM 18% | [15]; [17] 69% | [15]; at 50.0 µM 13.2% | [16]; at 1.2 µM 6% | [16]; at 3.7 µM 4% | [16]; at 11.0 µM 1% | [16]; at 33.0 µM 4% | [16]; at 100.0 µM 2%
active: [5]; [18] 91% | [6]; [18] 89% | [8]; [18] 93% | [10]; [18] 86% | [11]; [18] 92% | [15]; [18] 92%
